The values that follow come from PubChem BioAssay AID1851 (National Center for Advancing Translational Sciences (NCATS), 2009).

“And” between values parts separate entries of the source, which are not always exact repeats. Identical values can stand only once. The campaign covered roughly 16,000 compounds. About 5,100 (32%) were called active. Another 25% or so got no clear call; they are omitted. The call rests on the fitted dose curve; in most records, active means well fitted curve in the direction sought with a large enough effect; inconclusive means small, poorly fitted or top-dose-only effect, or effect the other way; inactive means no such curve, though single readings can be large or run the other way. Some of the results follow.

The term AC50 denotes the concentration giving half of the maximal activity seen.
On the % scale 0 is the no-effect control and ±100 the full control effect.

Chain of Cytochrome P450 3A4 (Homo sapiens) (P08684 whole entry, looked up): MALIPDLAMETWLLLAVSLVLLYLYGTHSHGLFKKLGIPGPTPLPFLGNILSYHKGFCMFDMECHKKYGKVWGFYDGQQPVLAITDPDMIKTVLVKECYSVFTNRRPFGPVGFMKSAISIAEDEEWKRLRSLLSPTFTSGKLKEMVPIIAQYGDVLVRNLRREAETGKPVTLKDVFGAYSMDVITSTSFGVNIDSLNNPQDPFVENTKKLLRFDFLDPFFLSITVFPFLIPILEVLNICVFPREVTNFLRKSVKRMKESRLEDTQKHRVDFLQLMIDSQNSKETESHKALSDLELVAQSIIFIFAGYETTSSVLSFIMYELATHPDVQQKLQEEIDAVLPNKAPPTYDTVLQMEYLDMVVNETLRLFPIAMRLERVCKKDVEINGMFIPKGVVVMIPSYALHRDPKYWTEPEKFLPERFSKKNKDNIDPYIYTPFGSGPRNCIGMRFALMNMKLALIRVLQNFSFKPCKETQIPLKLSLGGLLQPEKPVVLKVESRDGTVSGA

This test has as its target Cytochrome P450 3A4 (Homo sapiens) (UniProt P08684). The test is described as follows: Cytochrome panel assay with activity outcomes. The settings on record: recombinant CYP, pro-luciferin dealkylation, luminescence, p450-cyp3a4; series mostly up to 57.1 µM; activity, negative = inhibition: at the top concentration.
With `CC1CCN(CCCCOc2ccccc2[N+](=O)[O-])CC1`, the activity, negative = inhibition is -4.5% [at 2.29 µM] (inactive).
The same measure, in the same setting: in the case of `Cc1cc(NC(=O)c2ccccc2Cl)no1` it was -14.3% (inactive).
Take `Cc1ccc(S(=O)(=O)N[C@H](C(=O)N2CCC(C(=O)NCC(=O)O)CC2)C(C)C)cc1`: the “activity, negative = inhibition” value was -18.8% (inactive).
With `Cc1cc(C)c(NC(=O)NC(=O)c2ccc(F)cc2)c(C)n1`, the “activity, negative = inhibition” value was -0.466% (inactive).
Regarding `CCCCNC(=O)C(=O)NC(C)CCc1ccccc1` (stereo unspecified), the AC50 entry is “inactive”.
As for `O=C(Nc1cccc(NC(=O)c2ccc(-c3cccc(Br)c3)o2)c1)c1ccco1`, the concentration at half-maximal activity (AC50) was 5.01 µM (active).
For `CCN(CCCc1ccccc1)CCCc1ccccc1`, the activity, negative = inhibition is -5.25% [at 25.6 µM] (inactive).
With `COc1ccc(C2C(C#N)=C(N)N(Nc3ccccc3)C3=C2C(=O)CC(C)(C)C3)cc1C` (stereo unspecified), the half-maximal activity concentration (AC50) was 2 µM (active).
`COc1ccc(CCN(C)Cc2ccc(OCc3ccccc3)c(OC)c2)cc1OC`: the AC50 is 0.631 µM (active).
For the compound `O=C(NCc1ccccc1)C12CN(Cc3ccccc3)CC1C(c1cccc([N+](=O)[O-])c1)=NO2` (stereo unspecified), the AC50 was 7.08 µM (active).
Regarding `O=c1n(-c2ccccc2)c(=O)n2n1CC[C@H]1/C(=N\OCc3ccccc3)[C@H]3O[C@@H]3[C@@H](O)[C@@H]12`, the activity, negative = inhibition was -7.77% [at 11.4 µM] (inactive).
Turning to `O=C(NCCOC(=O)c1ccc(C(=O)OCCNC(=O)c2cccnc2)s1)c1cccnc1`, the concentration at half-maximal activity (AC50) is 2.51 µM (active).
Turning to `N=c1n(CCN2CCOCC2)c2ccccc2n1CC(=O)c1ccc(Cl)c(Cl)c1`, the activity, negative = inhibition is 11.5% [at 2.29 µM] (inactive).
With `CCOC(=O)N/N=C1/C[C@@H](O)[C@@H](O)[C@@H]2[C@@H]3C(=O)N(c4cccc(Oc5ccccc5)c4)C(=O)[C@H]3CC[C@@H]12`, the activity, negative = inhibition was -28.7% [at 11.4 µM] (inactive).
Take `Cc1ccc(-c2ccc(/C=N\NC(=O)c3cc4c(ccc5ccccc54)o3)o2)cc1[N+](=O)[O-]`: the “activity, negative = inhibition” value was -21.4% (inactive).
Same read-out and setting: in the case of `CCC(=O)Nc1cc(-c2nn(C)c(=O)c3ccccc23)ccc1N1CCCCC1` it was -26.6% (inactive).
Turning to `O=[N+]([O-])c1ccc2ncccc2c1CCc1c([N+](=O)[O-])ccc2ncccc12`, the “activity, negative = inhibition” value is -12.1% [at 11.4 µM] (inactive).
With `Cc1cc(CNC(=O)[C@@H]2C[C@H]2[C@@H](NP(=O)(c2ccccc2)c2ccccc2)c2ccccc2)nn1C`, the AC50 was 0.398 µM (active).
Regarding `O=C(CCn1nc(-c2ccc(Cl)cc2)ccc1=O)NCc1ccccn1`, the AC50 was 10 µM (active).
As for `O[C@@H](C1=C/C(=C\c2ccncc2)c2ccccc21)c1ccncc1`, the concentration at half-maximal activity (AC50) is 0.794 µM (active).
In the case of `O=C(CCc1ccc(S(=O)(=O)NC2CCCCC2)cc1)N(Cc1ccccc1)Cc1ccccc1`, the concentration at half-maximal activity (AC50) is 3.16 µM (active).
With `Cn1c(=O)c2cc(S(=O)(=O)NCCC(=O)Nc3ccc(Cl)cc3)ccc2n(C)c1=O`, the “activity, negative = inhibition” value was -20.7% (inactive).
For `CCOC(=O)N/N=C(/C)c1ccc([N+](=O)[O-])o1`, the activity, negative = inhibition is -3.74% [at 2.29 µM] (inactive).
Still for that read-out and setting: in the case of `CCCc1nnc(SCC(=O)N2CCCCC2)n1CCCOC` it was -17.4% (inactive); in that of `COc1ccccc1C1/C(=C(/O)c2ccccc2)C(=O)C(=O)N1CCO` (stereo unspecified), -5.34% (inactive).
`O=C1C2Sc3[nH]c(=O)sc3C(c3ccccc3)C2C(=O)N1c1ccccc1` (stereo unspecified): the AC50 is 7.94 µM (active).
Regarding `CC(=O)N1CCC2(CCCN(c3ccccn3)C2)CC1`, the “activity, negative = inhibition” value is -26.5% (inactive).
In the case of `Cc1cccc(CCNc2nc3ccccc3n3nnnc23)c1`, the “activity, negative = inhibition” value was -16.1% (inactive).
Consider `CCN(CC)CCOC(=O)c1c(C)n(C)c2ccc(OC)cc12`, for which the “activity, negative = inhibition” value is -23.9% (inactive).
On the same count and under the same terms, in the case of `N[C@@H](C(=O)O)[C@H](CC(=O)O)c1ccc(Cl)cc1` it was -10.4% (inactive).
In the case of `O=C(Nc1ccccc1)N1CCC2(CC1)CCN(C(=O)c1csnn1)CC2`, the “activity, negative = inhibition” value is -6.26% (inactive).
For the compound `O=C(CSc1ccccc1)Nc1ccc(NC(=O)c2ccco2)cc1`, the “activity, negative = inhibition” value is -25.4% (inactive).
Still for that read-out and setting: then `Clc1ncccc1-c1nc2ccccc2n1Cc1ccccc1`, with 6.58% [at 2.29 µM] (inactive); and `COc1c(F)c(F)c(C(=O)O)c(Nc2ccc(C)cc2)c1F`, with -28.2% (inactive).
Regarding `O=C(Nc1ccc(N2CCCCC2)cc1)c1cncc(Br)c1`, the AC50 was 1.41 µM (active).
Take `CCCCC1(C)NC(=O)c2c(C)sc(C(=O)OCC)c2N1` (stereo unspecified): the half-maximal activity concentration (AC50) was 17.8 µM (active).
The same measure, in the same setting: in the case of `C/C(=N\Nc1ccc([N+](=O)[O-])cc1)c1cccc(N)c1` it was 3.55 µM (active).
On the same count and under the same terms, then `CC(=O)c1cc(NC(=O)c2ccccc2)c(=O)oc1/C=C/N(C)C`, with 25.1 µM (active); and `O=C(NCCNS(=O)(=O)c1ccccc1Cl)c1cc(OCC(F)(F)F)ccc1OCC(F)(F)F`, with 25.1 µM (active).
Turning to `CCOc1ccccc1C1C(C(N)=O)=C(C)Nc2nc(-c3ccc(OC)cc3)nn21` (stereo unspecified), the AC50 is 12.6 µM (active).
For the compound `CC(C)c1ccc(NC(=O)N(CCc2nc3ccccc3[nH]2)C2CCCC2)cc1`, the activity, negative = inhibition was -18.7% [at 2.29 µM] (inactive).
Same read-out and setting: in the case of `O=C(O)c1cc(C(=O)C(=O)c2cc(C(=O)O)c(O)c3ccccc23)c2ccccc2c1O` it was -22.6% [at 11.4 µM] (inactive); in that of `Cn1c(SCC(=O)N/N=C/C=C\c2ccco2)nc2ccccc21`, 9.61% [at 2.29 µM] (inactive).
`CCOC(=O)CSc1nnc(NC(=O)c2cccc(S(=O)(=O)N3CCCCCC3)c2)s1`: the activity, negative = inhibition is -15.1% [at 2.29 µM] (inactive).
For `COC(=O)[C@@]1(Cc2ccc(OC)cc2)[C@H]2c3cc(C(=O)N4CCCC4)n(Cc4ccc(C(F)(F)F)nc4)c3C[C@H]2CN1C(=O)c1ccccc1`, the AC50 was 3.16 µM (active).
With `Cc1cc(Cl)ccc1Oc1ncc(-c2ccc(Cl)cc2)cn1`, the AC50 is 7.08 µM (active).
Consider `Nc1ccc(S(=O)(=O)Nc2cnc3ccccc3n2)cc1`, for which the activity, negative = inhibition is -8.37% [at 11.4 µM] (inactive).
The same measure, in the same setting: then `CN1CCCC2(CCN(S(=O)(=O)c3ccccc3)CC2)C1`, with -18% (inactive); and `CCN(c1nc(N)c(C(=O)N=C(N)N)nc1Cl)C(C)C`, with -18.6% (inactive).
On the same count and under the same terms, in the case of `CN(C)c1ccc(NC(=O)c2cccc(N3C(=O)C4C5C=CC(C5)C4C3=O)c2)cc1` (stereo unspecified) it was -26% (inactive).
As to `COC(=O)N1CCC[C@@]2(CCN(c3ccncc3)C2)C1`, the AC50 was 3.98 µM (active).
As for `C/C(CCN1CCCCc2nc(C)c(C)cc21)=N\O[C@@H](C)CN1CCCc2nc(C)c(C)cc21`, the AC50 was 3.16 µM (active).
Regarding `C[C@@H](c1ccccc1)N1C(=O)[C@H]2[C@@H]3[C@H](O)[C@H](O)CC(=O)[C@H]3CC[C@H]2C1=O`, the activity, negative = inhibition is -24.3% [at 11.4 µM] (inactive) and -16.6% [at 11.4 µM] (inactive).
Take `COc1ccc(S(=O)(=O)Nc2ccc(F)cc2)c(C)c1C`: the AC50 was 10 µM (active).
With `O=C(O)C[C@H](Cc1ccccc1Cl)C(=O)O`, the activity, negative = inhibition was -7.24% [at 11.4 µM] (inactive).
For the compound `CS(=O)(=O)N1CCC[C@@]2(CCN(C(=O)Nc3ccccc3)C2)C1`, the “activity, negative = inhibition” value was -21.2% (inactive).
Still for that read-out and setting: then `CC(CO)(CO)Nc1ncnc2ccccc12`, with 4.84% [at 11.4 µM] (inactive).
`O=C(C/C=N/OCc1ccc(Cl)cc1Cl)c1ccc(Cl)cc1`: the half-maximal activity concentration (AC50) was 25.1 µM (active).
As for `COc1ccc2cc3cc(C(=O)NCCCN4CCOCC4)oc3nc2c1`, the AC50 is 10 µM (active).
As for `CCC[C@@H]1C[C@@]1(CCC)C(NC(=O)c1cccs1)c1ccc(Cl)cc1` (stereo partly specified), the concentration at half-maximal activity (AC50) was 6.31 µM (active).
With `Cc1cc(C)c(NC(=O)CSc2nnc(Cc3cccn3C)n2-c2ccc(F)cc2)c(C)c1`, the AC50 was 1.58 µM (active).
With `O=C(O)[C@@H](c1ccccc1)[C@@H](C(=O)O)c1ccccc1`, the activity, negative = inhibition is -6.94% [at 11.4 µM] (inactive).
On the same count and under the same terms, then `Cc1ccccc1-c1cc(N(C)Cc2ccco2)ncn1`, with 21.2% (inactive); and `Clc1ccccc1C(Nc1cnccn1)Nc1cnccn1`, with -4.71% [at 11.4 µM] (inactive).
On to `COc1ccc(O[C@H]2C=C[C@@H](c3ccccc3)O[C@H]2COC(=O)CC/C(C)=N\O[C@@H](C)CN2CCCCc3nc(C)c(C)cc32)cc1`, for which the half-maximal activity concentration (AC50) is 3.98 µM (active).
For `c1cncc(-c2nc(NCCN3CCOCC3)c3ccccc3n2)c1`, the AC50 is 7.94 µM (active).
For the compound `Cc1ccc(OCC(=O)NNC(=O)CCc2ccccc2)cc1`, the “activity, negative = inhibition” value is -11.1% (inactive).
On to `CCCCCCCCCCCCCCCCCCc1ccc(C(=O)/C=C\C(=O)O)cc1`, for which the “activity, negative = inhibition” value is -8.11% (inactive).
As to `CCCCCC1CCC(C(=O)NNC(=S)NCC)CC1` (stereo unspecified), the “activity, negative = inhibition” value is -1.07% [at 2.29 µM] (inactive).
Consider `COc1ccc(/C=C2\CCCC3C2=NN(C(=O)c2ccco2)C3c2ccc(OC)c(OC)c2)cc1OC` (stereo unspecified), for which the AC50 was 7.94 µM (active).
`CCCCCC(=O)Nc1cc2[nH]c(=O)cc(COC)c2cc1C`: the “activity, negative = inhibition” value was -15.2% (inactive).
Regarding `COc1ccc2[nH]cc(CCNc3ncnc4ccc(-c5ccc6c(c5)OCO6)cc34)c2c1`, the AC50 was 2 µM (active).
For the compound `CO[C@H]1COC(=O)[C@@H](CCSC)NC(=O)C/C=C\[C@@H](C)[C@H](OC)COC(=O)[C@@H](OCc2ccccc2)/C=C\[C@@H]1C`, the activity, negative = inhibition was -27.8% [at 11.4 µM] (inactive).
As for `O=C(NC(=S)Nc1ccc(Oc2ccc(Cl)cc2)cc1)c1ccccc1`, the “activity, negative = inhibition” value was -13.5% (inactive).
For the compound `Cc1cnc(CNc2ncncc2-c2cccc(C#N)c2)cn1`, the AC50 is 2 µM (active).
The same measure, in the same setting: then `COc1cccc(-c2ccc3ncnc(NCc4cnc(C)cn4)c3c2)c1`, with 7.94 µM (active).
For `COc1ccc(CONS(=O)(=O)c2ccc(NC(C)=O)cc2)cc1Cl`, the AC50 was 3.16 µM (active).
`CCCC/C=C/C(NC(=O)Oc1cccc(C(F)(F)F)c1)c1ccccc1` (stereo unspecified): the half-maximal activity concentration (AC50) is 15.8 µM (active).
Regarding `O=C(CCN1CCCCC1)c1csc2ccccc12`, the activity, negative = inhibition was -13.8% [at 11.4 µM] (inactive).
Regarding `CCCCN(C(=O)Nc1ccc(OCC)cc1)C1CCN(C(C)=O)CC1`, the “activity, negative = inhibition” value was -4.5% (inactive).
As to `NC(=O)N[C@H]1NC(=O)NC1=O`, the activity, negative = inhibition was -8.61% [at 25.6 µM] (inactive).
On the same count and under the same terms, in the case of `CC(=O)OC[C@@H]1O[C@@H](O/N=C2/C[C@@H](O)[C@@H](O)[C@@H]3[C@@H]4C(=O)N(C[C@@H]5CCCO5)C(=O)[C@H]4CC[C@@H]23)[C@H](OC(C)=O)[C@H](OC(C)=O)[C@@H]1OC(C)=O` it was -14.3% [at 11.4 µM] (inactive).
Turning to `O=C(c1ccco1)N1CCC2(CC1)CN(Cc1cc(C(F)(F)F)cc(C(F)(F)F)c1)C2`, the “activity, negative = inhibition” value was -18.1% (inactive).
For the compound `O=C(N/C(=C\c1cccs1)C(=O)N1CCCCCC1)c1ccccc1`, the concentration at half-maximal activity (AC50) was 7.94 µM (active).
Take `c1cncc(-c2cc(NCc3cccs3)ncn2)c1`: the AC50 was 2.51 µM (active).
Consider `Cc1ccc(SCCNC(=O)c2ccc(C)c(S(=O)(=O)Nc3ccccc3C)c2)cc1`, for which the AC50 is 0.631 µM (active).
